Screening results: PubChem BioAssay, National Center for Advancing Translational Sciences (NCATS)
Most compounds without a hit are left out; they make up all but 2.9% or so of the library.
DRD3 agonist: qHTS of D3 Dopamine Receptor Agonist: qHTS | D3R DiscoveRx beta-arrestin cells, luminescence, 90 min | D(3) dopamine receptor (Homo sapiens), P35462 | max activation, % | 410,000 compounds, 0.58% hits; in the data active = max activation above about 30%; also: 0% is about no effect
Target sequence (P35462 whole entry, looked up): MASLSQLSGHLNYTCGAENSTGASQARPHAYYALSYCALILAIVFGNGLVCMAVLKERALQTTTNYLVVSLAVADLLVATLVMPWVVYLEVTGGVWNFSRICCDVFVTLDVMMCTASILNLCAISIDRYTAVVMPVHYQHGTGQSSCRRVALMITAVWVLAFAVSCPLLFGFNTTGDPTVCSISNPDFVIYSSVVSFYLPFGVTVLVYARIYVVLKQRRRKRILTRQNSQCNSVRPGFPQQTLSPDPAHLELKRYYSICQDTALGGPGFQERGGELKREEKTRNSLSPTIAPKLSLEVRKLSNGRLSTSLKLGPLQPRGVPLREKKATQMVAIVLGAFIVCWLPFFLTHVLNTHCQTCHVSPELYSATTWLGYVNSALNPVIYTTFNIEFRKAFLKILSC
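Cells at 1500/well, incubated overnight, then treated with pinned compounds (dopamine as control) for 90 min at 37 degrees C. DiscoveRx reagent added for 30 - 60 minutes at room temperature; luminescence read.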
TRPML1 inh: qHTS for Inhibitors of the Human Mucolipin Transient Receptor Potential 1 (TRPML1); activity change, negative = inhibition, % (concentration not given with the values); 390,000 compounds, 0.02% hits; TRPML1-inducible cells, Ca2+ dye fluorescence, FDSS; hits give low values; inhibition of EC80 agonist-evoked calcium signal; in the data active = activity change below about -50%; inconclusive = between about -30% and that limit;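 also: stimulus is agonist 54-4 at its EC80 concentration; % is scaled to controls: 0 for no effect and ±100 for the full control effect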
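TRPML1-DL cells, Tet-induced overnight (~16 h, 37 °C) at 1,500 cells/well, were loaded with Ca8 no-wash dye plus quencher for 45-90 min at room temperature. Compounds were pinned during FDSS kinetic reading; agonist 54-4 at EC80 (4 uM final) then added.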
D3 antag: qHTS of D3 Dopamine Receptor Antagonist: qHTS | 360,000 compounds, 2.5% hits | AID 652054, 2013 | D3R cells, DiscoveRx beta-arrestin luminescence, antagonist mode; hits give low values | max response, negative = inhibition, %; in the data active = max response below about -50%; inconclusive = no clear call, values can overlap the other calls; also: % is scaled to controls: 0 for no effect and ±100 for the full control effect
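Cells plated overnight at 1500 cells/well, then exposed to library compounds with dopamine controls for 90 minutes at 37 degrees C. DiscoveRx reagent added for 30–60 minutes at room temperature; luminescence read, quantitative HTS format.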
TRPML1 agonist: qHTS for Agonists of the Human Mucolipin Transient Receptor Potential 1 (TRPML1) | activation, % (no concentration beside the values) | Mucolipin-1 (Homo sapiens), Q9GZU1 | 410,000 compounds, 0.12% hits | TRPML1-expressing cells, Ca2+ dye fluorescence, FDSS; in the data active = activation above about 50%; inconclusive = mostly about 30% to 49%; also: 0% is about no effect
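Tetracycline-induced TRPML1-DL cells are seeded and incubated overnight before loading with a no-wash Ca2+ dye and quencher. Agonist activity is taken from the 110 s fluorescence read following compound pin-transfer on an FDSS, before EC80 54-4 challenge.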
* marks the source's active call; other numbers are inactive results; ? = inconclusive; · = no result shown.

SMILES	DRD3 agonist	TRPML1 inh	D3 antag	TRPML1 agonist
CC(C)CCN1CCN(Cc2ccsc2)CC1CCO (stereo not given)	-13.8	1.4	-0.2	1.3
Cn1c(CNc2nc3ccccc3n2C)nc2ccccc21	-11.2	14.3	-69.6*	-0.2
Cc1cc(NS(=O)(=O)c2ccccc2)c([N+](=O)[O-])cc1C	-4.5	2.3	-52.4*	0.3
O=C(c1[nH]c(C(F)(F)F)nc1-c1ccccc1)N1CCN(c2cccc(C(F)(F)F)n2)CC1	-6.1	·	-55.5*	-0.5
Cc1ccc2c(Cl)cc(Cl)c(O)c2n1	-18.1	7.9	-110.4*	-0.1
CC1CCC/C=C/C(=O)c2c(O)cc(O)cc2CC(=O)O1 (stereo not given)	-50.9	·	-88.8*	·
Cc1cccnc1C(NC(=O)C1CCN(CCCc2ccccc2)CC1)c1ccc(F)cc1 (stereo not given)	-19.6	·	-70.3*	-0.4
CCCCCCCCNc1ccc(/C=C/c2ccnc3ccccc23)cc1	·	·	·	0.3
CC(C)(C)c1ccc(C(=O)NCCC(=O)N2CCN(c3ncccn3)CC2)cc1	-2.9	-13.9	-13.2	69.2*
Cc1ccc2nc(-c3cccc(SC4CCCCC4)c3)c(NCc3ccccc3)n2c1	5.1	64.0	58.0	0.6
COc1ccc(OC)c(NC(=O)c2nc(S(=O)(=O)Cc3ccccc3)ncc2Cl)c1	-37.5	-7.9	-104.1*	1.9
O=C(CN1CCCC1)N1c2ccccc2Sc2ccc(C(F)(F)F)cc21	-20.9	-11.5	-18.0	-0.2
CCC(=O)Nc1ccc2nc(SCCOc3ccc(C)cc3OC)sc2c1	8.3	36.5	·	2.3
N[C@@H](C(=O)N[C@@H]1C(=O)N2C(C(=O)O)=C(CSc3cn[nH]n3)CS[C@H]12)c1ccc(O)cc1	-12.8	·	·	·
CCOC(=O)C1CCCN(c2nc3ccccc3nc2C(C#N)C(=O)OCCOC)C1 (stereo not given)	-4.0	4.8	0.6	-0.5
O=C(CS(=O)CC(=O)N(CC(=O)NC1CCCC1)C1CCCCC1)Nc1ccc(F)cc1 (stereo not given)	1.3	9.6	51.8	-0.6
FC(F)(F)c1ccc(Cl)c(Nc2nnc(-c3ccncc3)s2)c1	-7.7	?	-56.5*	-0.1
CCN1CCN(C(=O)Cn2c(=O)sc3ccccc32)CC1	4.0	-9.4	-98.1*	1.5
CN(C)c1ccc(N=Cc2nc(-c3ccccc3)oc2OC(=O)c2ccccc2)cc1	-8.4	-4.8	-13.0	0.4
Cc1ccccc1C(=O)Nc1c(C)nc2ccccn2c1=O	-14.5	5.1	·	0.6
O=C(O)C1SCCN1S(=O)(=O)c1ccc2ccccc2c1 (stereo not given)	1.4	8.9	10.7	0.0
COc1cc2[nH]c(-c3ccc(C)cc3)cc(=O)c2cc1OC	-67.6	0.0	-111.5*	-0.6
OCCN1CCN(CCSc2ccccc2)CC1	-5.0	-4.4	-60.6*	2.2
O=C(CSc1ccc(Cl)cc1)N1CCN(c2ncc(C(F)(F)F)cc2Cl)CC1	14.7	46.0	10.1	2.9
Cc1ccc(CNC(=O)CSc2ncc(S(=O)(=O)c3ccc(C)c(Cl)c3)c(=O)[nH]2)cc1	-1.7	-17.0	·	0.9
SMILES	DRD3 agonist	TRPML1 inh	D3 antag	TRPML1 agonist
CCCC(=O)c1c[nH]c(C(=O)NCc2cccnc2)c1	-12.2	-11.5	-88.2*	-0.7
CCSc1nc2ccccc2n1CC(N)=O	-9.3	-15.4	-17.7	0.7
Cc1[nH]n(-c2ccc([N+](=O)[O-])cc2)c(=O)c1C=NCCN1CCN(C(=O)c2ccc(Br)cc2)CC1	-7.4	-7.0	-65.1*	3.2
OCC[C@H]1C[C@@H](O)[C@H](O)[C@]2(Cc3ccccc3CCO2)O1	31.2*	-1.2	-9.3	-0.4
Cc1cccc(C(=O)NC(=O)Nc2ccc(-n3nc(C(F)(F)F)cc3C(F)(F)F)cc2)c1	9.0	-11.6	·	0.9
COc1ccccc1NC(=O)CN1CCCCCC1	5.7	-5.6	-5.4	-0.6
Cc1ccc(CNC(=O)c2oc3ccc(S(=O)(=O)N4CCC(C)CC4)cc3c2C)cc1	0.6	-6.4	·	0.0
O=C(O)c1ccc2c(ccc3nn(-c4ccc(/C=C/c5ccc(-n6nc7ccc8cc(C(=O)O)ccc8c7n6)cc5[S+](=O)([O-])[O-])c([S+](=O)([O-])[O-])c4)nc32)c1	·	·	·	-0.1
Cn1nnnc1SCCCNCc1cc(Br)ccc1OCc1ccccc1F	-25.1	17.6	·	-0.3
Cc1c(NS(=O)(=O)c2cccs2)cccc1-c1nc2cccnc2s1	4.6	-7.2	-4.1	0.5
Oc1c(Cl)cc(Cl)c2cccnc12	-7.9	-1.9	-61.4*	-0.2
CCc1ccc(NC(=O)Cn2c(-c3cncs3)nc3ccccc32)cc1	3.2	-2.8	·	2.0
O=C1C2CCCN2C(=O)N1CCCN1CCN(c2ccc([N+](=O)[O-])cc2)CC1 (stereo not given)	-1.4	20.4	-22.7	0.9
N[C@@H](Cc1ccc(O)cc1)c1nnc([C@H](CO)NC(=O)C2CCNCC2)o1	33.0*	7.2	5.2	-0.9
O=C(N[C@@H](Cc1ccccc1)C(=O)OCc1ccccc1)c1nc[nH]c1C(=O)NCc1ccccc1	4.6	14.5	-75.5*	1.9
Cc1ccc(CNC(=O)C2CCC(=O)N2CCc2ccccc2)cc1 (stereo not given)	17.5	-18.9	-57.0*	0.4
CCSc1nnc(-c2ccc(S(=O)(=O)NCc3cccs3)cc2)o1	6.1	-15.6	-66.4*	0.1
CNC(=O)C1CCC(Cn2c(=O)c3sccc3n(Cc3ccccc3)c2=O)CC1 (stereo not given)	2.1	16.4	·	-0.1
CSC1=NS(=O)(=O)c2c(C)nn(C)c2S1	-7.8	19.6	-69.1*	-0.2
COc1ccc(OCCCN2CCCCCC2)cc1	-3.5	-0.5	-64.4*	-0.6
C[C@H](CN1CCCC1)C(=O)c1ccc(C(F)(F)F)cc1	-4.0	·	·	·
C[C@@H]1CN([C@@H](C)CO)S(=O)(=O)c2ccc(Br)cc2O[C@@H]1CN(C)C(=O)c1ccc(F)cc1	-1.8	9.8	?	-0.1
Cc1ccc(S(=O)(=O)Nc2ccc3nc(C)sc3c2)cc1	1.4	-0.5	22.3	-1.4
O=C(COC(=O)c1ccccc1O)NNC(=O)c1ccc(Br)cc1	-10.7	-5.0	-58.4*	-0.7
O=C(CSc1nccn1Cc1ccccc1)Nc1ccc2c(c1)OCO2	-6.8	4.8	·	3.5
O=C(CC1N=C2c3ccccc3N=C(SCC(=O)Nc3cccc(C(F)(F)F)c3)N2C1=O)NCc1cccs1 (stereo not given)	4.8	8.6	·	0.3
Cc1oc(-c2ccccc2F)nc1CN1CCC(C(=O)NCc2cccs2)CC1	-0.5	-17.9	-51.7*	-1.0
OC(CNC1Cc2ccccc2C1)COc1ccc(Cl)cc1 (stereo not given)	-10.8	-13.0	?	2.0
